Reference: the OligoGym collection

Molecular target: TMEM218
Assay: pooled miR-30 sensor sort-seq; sequence = guide strand
Details: shRNA

Sequence	sensor-assay potency score (higher = more potent)
ATCCACAATCTTAACTTCCACT	-0.762
AACATAATGGATTAAAACCAAG	-1.68
AAAAGCAACAGAACTGATGTGA	0.455
AATCTTAACTTCCACTTCTGGG	-0.603
ATGTGATGATCACAGCACCGAA	-1.69
TTAACTTCCACTTCTGGGGCTG	0.528
TCTTAACTTCCACTTCTGGGGC	-0.618
TGTGATGATCACAGCACCGAAG	-0.957
AAAAAAATGACAGAGAACCTCG	0.153
ATCTTAACTTCCACTTCTGGGG	-0.795
TAACTTCCACTTCTGGGGCTGG	-0.428

Molecular target: TMEM229B
Assay: as above
Details: shRNA

Sequence	sensor-assay potency score (higher = more potent)
AAGTTCACCACGAACTCCCAGG	-0.691
TTGCGGATGATGAACTGCTCCA	-0.427
TCAGCGTCCTTGTCGAAGCGGA	-0.896
TCCACGATGAGGATGGAGGTGC	-1.19
ATCACCTCGCAGAAGTAGCCGT	-0.867
TCGAACTGGGAGTAGTCCCAGG	-0.884
ATGGCATACAGGTACCAGCGGG	-1.1
AACTCCCACAGGTAGGTCCAGA	-1.06
TCCTTGTCGAAGCGGAGGCGGA	-1.59
TGAAGTCAAAGTCGAACTGGGA	-0.249
TGGCATACAGGTACCAGCGGGA	-0.837
TCACCTCGCAGAAGTAGCCGTG	-0.46
